In PubChem BioAssay AID488857 (Sanford-Burnham Center for Chemical Genomics, 2010):
Out of some 1,400 compounds screened, about 560 (40%) were called active.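 How the source made its calls: active means mean inhibition over duplicate tests at 10 µM above 50%; inactive means the rest.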 So high a share suggests a set chosen from earlier hits. The list shows a part of the results.

Assay: ASC/caspase-1 reporter retest in S. cerevisiae at one dose, specificity check for NALP1 project (AID 488857)
Settings: S. cerevisiae ASC/Caspase-1, beta-galactosidase luminescence, 24 h; at 10 µM; active compounds read high

inhibition, inactive:
CC1CC(C)CN(S(=O)(=O)c2ccc(C(=O)NCc3ccc4c(c3)OCO4)cc2)C1 (centres undefined) 31.6%
Cc1cc(C)cc(NS(=O)(=O)c2ccc(NC(=O)C3CCCCC3C(=O)O)cc2)c1 (centres undefined) 26.8%
O=C1/C(=C\c2cccnc2)CN(Cc2ccccc2)C/C1=C\c1cccnc1 30.4%
COc1ccc(OCC#CCNC(C)(C)C)cc1 30.3%
CCCCC(CC(O)COCCC)c1n[nH]c(=S)n1-c1ccccc1 (centres undefined) 42%
CN1C(=O)CSc2ccc(NC(=O)N3CCN(c4ccccn4)CC3)cc21 40.5%
COc1ccc(Cc2nnc(SC)[nH]c2=O)cc1 20.1%
CCC1(CC)Cc2ccccc2C(Nc2c(C)n(C)n(-c3ccccc3)c2=O)=N1 18.9%
O=C(NC(N1CCOCC1)C(Cl)(Cl)Cl)c1ccc(Br)cc1 (centres undefined) -14.2%
CCOc1cc(C(=O)OCC(=O)Nc2ncc(Cl)c(C)c2Cl)ccc1OCC(=O)N1CCOCC1 33.8%
Cc1ccc(NC(=O)CN(C)C(=O)COc2cccc3cccnc23)cc1 21.4%
CCOc1ccc(NC(=O)/C=C/c2ccccc2)c([N+](=O)[O-])c1 29.2%
O=C(COC(=O)CCC1CCCCC1)Nc1ccc(OC(F)F)cc1 23.5%
CCOC(=O)n1c(=O)n(Cc2ccccc2)c2ccccc21 47.1%
COc1ccc(C(=O)C2CCCN(C(=O)Cn3nc(C)cc3C)C2)cc1F (centres undefined) 46.8%
COCC(=O)n1nc(-c2ccc(Cl)cc2)nc1NCc1ccc(F)cc1 36.2%
Cc1ccc(Cl)cc1N1CCN(S(C)(=O)=O)CC1 33.1%
COc1ccc(C2=C/C(=C/c3cccnc3)C(=O)O2)cc1OC 28.8%
Cc1ccccc1OCC(=O)Nc1sc2c(c1C#N)CCC2 35.5%
O=C(c1ccc(Br)o1)N(c1ccccn1)C1CCCCC1 33.8%
CC(C)NCCCCOc1cccc(Br)c1 45.5%
CCCOc1ccc(C(=O)C(CN2CCCC2)c2ccccc2)cc1 (centres undefined) 48.7%
CC1CN(S(=O)(=O)c2ccc(C(=O)Nc3nc(-c4cc5ccccc5o4)cs3)cc2)CC(C)O1 (centres undefined) 32.9%
COc1ccc(/C=N/NC(=O)c2csc(-n3nc(C)cc3C(F)(F)F)n2)cc1 36.5%
Cc1ccccc1N=C/C=C1\N(C)c2ccccc2C1(C)C 42.5%
COC(=O)C(CCSC)NC(=O)Cn1ncc2c(=O)oc3ccccc3c21 (centres undefined) 42%
c1ccc(-c2noc(-c3ccccc3-c3ccccc3)n2)cc1 23.6%
O=S(=O)(Nc1cccnc1)c1cccs1 25.8%
COc1ccccc1CN(Cc1nc2ccccc2c(=O)[nH]1)C(=O)Nc1ccccc1 46.4%
Cc1ccc(C(=O)/C=C\C(=O)c2ccc(C)cc2)cc1 44.1%
CC(=O)Nc1ccc2nc(CN3CCC(CO)(CCc4ccccc4)CC3)ccc2c1 36.4%
Cc1ccc(NC(=O)CNc2ccc(OC(C)C)cc2)cc1 39.6%
Cc1occc1C(=O)Nc1c(F)c(F)c(F)c(F)c1F 38.6%
Cc1nc(C)c(/C(O)=C/c2nc3ccccc3oc2=O)s1 44%
CCOC(=O)c1c(C)c(C(=O)NCCCOC(C)C)c(C)n1C 26.7%
CS(=O)(=O)N1CCC(C(=O)Nc2ccc3c(c2)OCO3)CC1 19.4%
O=c1[nH][nH]c(-c2ccccc2O)c1C(C[N+](=O)[O-])c1ccc(Cl)cc1Cl (centres undefined) 42.1%
CCN(c1cccc(C)c1)S(=O)(=O)c1cccc(C(=O)O)c1 32.3%
COc1ccc(C(=O)NCc2ccccc2)cc1S(=O)(=O)N1CCCc2ccccc21 39%
CCOC(=O)c1c(C)[nH]c2c1-c1ccccc1C(=O)C2=O 26.6%
Cc1cc(SC#N)cc(C)c1NC(=O)CCl 25.8%
O=C(O)C1CCN(C(=O)c2csc(-c3ccc4c(c3)CCO4)n2)CC1 38.6%
O=C(O)[C@@H](c1ccccc1)N1Cc2ccccc2C1=O 22.6%
Cc1csc(NC(=O)CCc2ccc(S(=O)(=O)N3CCOCC3)cc2)n1 40.8%
CCN(CC)S(=O)(=O)c1ccc(NS(=O)(=O)c2cccs2)cc1 29.6%
COc1cccc(CNc2ccc3c(c2)CCC3)c1 30.4%
COc1ccc(CC(C)N2CCN(Cc3ccccc3)CC2)c(OC)c1 (centres undefined) 39.7%
Cc1ccc(CN(C(=O)CNC(=O)c2cccs2)C(C(=O)NCC2CCCO2)c2ccccc2)cc1 (centres undefined) 38.1%
C=CCNCCCCOc1ccc(Br)cc1C 46.5%
CCOC(=O)NC1(NCc2ccccc2)Oc2ccccc2O1 38.3%
O=C(/C=C/c1cccc([N+](=O)[O-])c1)c1ccco1 36%
C/C(=N\N(C)C)C1=C(O)c2ccccc2C1=O 32.5%
Cc1cc(C=C2C(=O)c3ccccc3C2=O)c(C)n1C 37.7%
Nc1c(C(=O)NCc2ccc3c(c2)OCO3)nnn1-c1ccc(OC(F)(F)F)cc1 48.9%
Cc1ccc(NC(=S)Nc2ccc(Cl)c(Cl)c2)c(OC(F)F)c1 45.8%
CN(C)/C=N/n1cnc2ccccc2c1=O 32%
CCOc1ccc(C2N(c3ccc(F)cc3)C(=O)C3CCCN32)cc1 (centres undefined) 26.1%
Cn1cc(C(=O)NCc2ccc(F)cc2)c(=O)c2cc(S(=O)(=O)N3CCCCC3)ccc21 34.4%
CCOC(=O)c1[nH]c2ccc(Br)cc2c1NC(=O)CCN1CCC(C)CC1 40%

inhibition, active:
Clc1ccc(Nc2ccc(NCc3ccccc3)nn2)cc1 85.7%
O=[N+]([O-])c1cc(Cc2ccccc2)cc(C=Nc2ccc(N3CCOCC3)cc2)c1O 51.5%
CC1=NNC(=O)/C1=C\c1cn(-c2ccccc2)nc1-c1cccs1 89.6%
Cc1cccc(OC(=O)c2cn(C)nc2C(F)(F)F)c1C 50.9%
CC(C)Oc1ccc2c(=O)c(-c3ccccc3)coc2c1 73.6%
CCc1ccc(OCCNC(=O)OCc2ccccc2)cc1 57.6%
O=C(NCc1ccco1)c1cnn2c1NC(c1ccc(Br)cc1)CC2C(F)(F)F (centres undefined) 63.1%
CC1CCN(c2nc(NCc3ccco3)nc(N)c2[N+](=O)[O-])CC1 73%
CC1CCCN(CCOCCSc2ccccc2)C1 (centres undefined) 53%
CCc1ccc(CC(=S)N2CCOCC2)cc1 51.4%
CCc1cccc(CC)c1NC(=S)NCCc1c(C)[nH]c2ccccc12 50.6%
Cc1ccc(/C(N)=N/OC(=O)c2ccc3c(c2)OCO3)cc1 86.8%
COc1ccc(C(=O)/C=C/c2ccc(OC)c(CN3CCOCC3)c2)cc1 66%
Cc1ccc(-c2csc3ncnc(Oc4cccc5ccc(C)nc45)c23)cc1 63%
Cc1cc(C)cc(Cn2ncc(Cl)c(Cl)c2=O)c1 57.6%
COC(=O)c1c(NC(=O)C2CCCO2)sc2c1CCC2 (centres undefined) 58%
OC(COc1ccc2c(c1)CCC2)CN1CCN(c2ccccc2F)CC1 (centres undefined) 78%
CSCc1ccc(C(=O)Nc2cc(C)cc(C)c2)cc1 82.3%
Cc1cc(N/N=C/c2ccc(Cl)cc2)nc(NCc2ccccc2)n1 78.7%
O=C(Nc1nccs1)c1sc2ccccc2c1Cl 80.7%
CC(C)C(=O)Nc1ccc(Nc2ccccc2)cc1 68.2%
C=C(C(=O)c1ccccc1)C(C)C(=C)C(=O)c1ccccc1 59.5%
CC(=O)N(C1=C(Cl)C(=O)c2ccccc2C1=O)C1CCCCC1 50.3%
CN1c2ccccc2Sc2cc(N)ccc21 87.7%
O=C(Nc1cccc(-c2nc3ncccc3o2)c1)c1cc2ccccc2o1 61.8%
CNC(=O)c1nnsc1S(=O)(=O)c1ccc(Cl)cc1 73%
COc1cc(N2C(=O)CSC2=S)cc(OC)c1OC 81.3%
CCCCCOc1ccc(Br)cc1/C(C)=N/NC1=NCCN1 78.4%
Cc1ccc(Oc2ccccc2/C=N/O)cc1 51.9%
CC(CC(=O)Nc1cccc(Cl)c1)c1ccccc1 (centres undefined) 50%
CCC(C)NC(=O)c1cc2cc3ccc(OC)cc3nc2s1 (centres undefined) 56.8%
CCCOc1ccc(OCCSc2ncccn2)cc1 50.8%
CC(C)(C)c1cc2cccnc2n1Cc1cccc(Cl)c1 52.5%
C#C[C@]1(O)CC[C@H]2[C@@H]3CCc4cc(O)ccc4[C@H]3CC[C@@]21C 79.5%
CCCCCCCCCCCCCCCC[n+]1ccc(C(N)=O)cc1 80.4%
O=C(COc1ccc(Br)cc1Br)NC(=S)Nc1cccc(CO)c1 59.8%
CSc1ccc(/C=C/C(=O)c2ccc(O)cc2)cc1 81.2%
Clc1ccc(OCCOCCN2CCc3ccccc3C2)c(Cl)c1 58.2%
O=C(Nc1ccc(Cl)cc1)C1=Cc2ccccc2OC1 65.8%
CCOC(=O)C1CCN(C(=O)c2cc3cc4cc(OC)ccc4nc3o2)CC1 52%
